For 7 compounds, Potency and outcome results are on record in PubChem BioAssay (Tox21).

Unmarked numbers belong to inactive results. Records with an inconclusive call do not appear. Calls of active or inactive are those of the source. Unless noted, calls follow the shape of the full dose curve.

Assay [1] can be described thus: qHTS assay to identify small molecule antagonists of the sonic hedgehog signaling (Shh) pathway (AID 1259369). Also: nearly all actives have a fitted effect of over 45% in size. Also: potency is read from the fitted curve at half-maximal effect. In outline:
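NIH/3T3-derived Gli1-Luc reporter cells plated 4 h, dosed with compound, then stimulated with conditioned medium for 24 h at 37 C. Firefly luciferase luminescence read after 30 min with detection reagent at room temperature.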

The target of assay [2] is Estrogen receptor beta (Homo sapiens) (UniProt Q92731). Briefly: qHTS assay to identify small molecule agonists of the estrogen receptor beta (ER-beta) signaling pathway (AID 1259377; active = well fitted activation curve with a large enough effect in the signal ratio in the repeat runs, not every such curve was filed as active; the % refers to the signal ratio). In outline:
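A UAS-controlled beta-lactamase reporter in ER-beta-UAS-bla HEK293T cells reports receptor activation. Compounds act for 16 hr at 37C in 2% charcoal-stripped serum, and a FRET substrate is read by fluorescence after 2 hours.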
Background: Quantitative high-throughput screening tests each substance at several concentrations.

The nature of assay [3]: qHTS assay to identify small molecule agonists of the androgen receptor (AR) signaling pathway in the presence of an antagonist - cell viability counter screen (AID 1259379; active = well fitted curve in the direction sought with a large enough effect in the repeat runs; an effect the other way counts as inactive or inconclusive; also: nearly all actives have a fitted effect of over 25% in size; also: potency is read from the fitted curve at half-maximal effect). In outline:
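MDA-kb2 cells (MMTV-luciferase, AR/GR), 3,000/well, 5 h attachment, then 3.0 µM nilutamide (final) and compounds at 15 concentrations. Viability by CellTiter-Fluor fluorescence after 16 h at 37 °C, 0% CO2, in the reporter wells.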

For assay [4], the target named is Androgen receptor (Homo sapiens) (UniProt P10275). Briefly: qHTS assay to identify small molecule agonists of the androgen receptor (AR) signaling pathway in the presence of an antagonist (AID 1259381). Also: nearly all actives have a fitted effect of over 15% in size. In outline: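 MDA-kb2 cells carrying MMTV-luciferase (AR/GR responsive), 3,000 cells/well, co-treated with 3.0 uM nilutamide final. Compounds at 15 concentrations, 16 hr at 37C without CO2. Luciferase luminescence read after 30 min with ONE-Glo.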
Chain of Androgen receptor (Homo sapiens) (P10275 whole entry, looked up): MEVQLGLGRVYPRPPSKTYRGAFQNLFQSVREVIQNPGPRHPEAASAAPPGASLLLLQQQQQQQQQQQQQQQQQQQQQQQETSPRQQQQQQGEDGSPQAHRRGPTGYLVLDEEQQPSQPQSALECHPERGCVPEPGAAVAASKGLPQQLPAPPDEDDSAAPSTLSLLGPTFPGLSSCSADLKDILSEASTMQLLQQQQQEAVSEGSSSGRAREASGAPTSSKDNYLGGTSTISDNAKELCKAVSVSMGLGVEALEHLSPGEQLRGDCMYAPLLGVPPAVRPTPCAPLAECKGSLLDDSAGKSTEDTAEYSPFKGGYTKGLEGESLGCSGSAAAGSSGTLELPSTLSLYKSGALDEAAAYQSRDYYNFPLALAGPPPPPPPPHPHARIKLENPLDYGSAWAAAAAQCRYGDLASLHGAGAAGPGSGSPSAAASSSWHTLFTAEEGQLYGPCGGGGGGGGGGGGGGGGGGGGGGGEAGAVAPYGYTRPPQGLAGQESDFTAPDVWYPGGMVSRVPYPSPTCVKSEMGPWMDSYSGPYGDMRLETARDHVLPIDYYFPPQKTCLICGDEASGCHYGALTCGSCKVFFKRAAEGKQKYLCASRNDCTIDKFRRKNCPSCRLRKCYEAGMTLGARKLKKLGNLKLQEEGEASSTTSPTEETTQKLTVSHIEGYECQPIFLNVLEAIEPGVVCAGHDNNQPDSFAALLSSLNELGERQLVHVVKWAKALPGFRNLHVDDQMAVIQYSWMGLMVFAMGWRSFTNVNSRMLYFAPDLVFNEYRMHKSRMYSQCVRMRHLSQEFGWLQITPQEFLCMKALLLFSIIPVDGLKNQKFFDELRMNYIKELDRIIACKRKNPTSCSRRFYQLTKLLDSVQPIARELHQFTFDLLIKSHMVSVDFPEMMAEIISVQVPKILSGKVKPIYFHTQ

Assay [5] in a line: qHTS assay to identify small molecule antagonists of the estrogen receptor beta (ER-beta) signaling pathway - cell viability counter screen (AID 1259382; active = well fitted curve in the direction sought with a large enough effect in the repeat runs; an effect the other way counts as inactive or inconclusive;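 also: HEK293T cells carrying ER-beta-UAS-bla reporter stimulated with estradiol; series mostly up to about 92 µM; nearly all actives have a fitted effect of over 55% in size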). In outline: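 ER-beta-UAS-bla HEK293T cells in 2% charcoal-stripped FBS medium, treated with compound plus 1 nM 17-beta-estradiol for 16 h at 37C. Viability read by CellTiter-Glo luminescence after 30 min at room temperature in the same wells.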

Assay [6] concerns the target Estrogen receptor (Homo sapiens) (UniProt P03372). Briefly: qHTS assay to identify small molecule agonists of the estrogen receptor alpha (ER-alpha) signaling pathway in the presence of an antagonist (AID 1259383). Also: top concentration of the series differs between compounds; nearly all actives have a fitted effect of over 15% in size. In outline:
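VM7Luc4E2 cells express endogenous full-length ER-alpha with an ERE-luciferase reporter and were hormone-deprived for 5 days. Compounds at 15 concentrations were added with 10.0nM ICI-182,780 for 22hr at 37C. Luminescence was read with ONE-Glo.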

The nature of assay [7]: qHTS assay to identify small molecule agonists or antagonists of the thyroid stimulating hormone receptor (TSHR) signaling pathway - wild type cell line counter screen (AID 1259384). In outline: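 Counter screen in untransfected Hek293: compounds (15-point titration, triplicate) plus phosphodiesterase inhibitor Ro20-1724 added after 18 h plating; 30 min RT. Intracellular cAMP via competitive d2/cryptate immunoassay, 1 h incubation.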

For assay [8], the target named is Thyrotropin receptor (Homo sapiens) (UniProt P16473). Briefly: qHTS assay to identify small molecule antagonists of the thyroid stimulating hormone receptor (TSHR) signaling pathway (AID 1259385). Also: nearly all actives have a fitted effect of over 20% in size. In outline: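 Antagonist mode: compound-treated TSHR-expressing HEK293 cells were stimulated with 1.5 ng/mL TSH (final) in presence of Ro20-1724 for 30 min at RT. HTRF cAMP detection after 1 h; each compound tested at 15 concentrations, triplicate.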
Chain of Thyrotropin receptor (Homo sapiens) (P16473 whole entry, looked up): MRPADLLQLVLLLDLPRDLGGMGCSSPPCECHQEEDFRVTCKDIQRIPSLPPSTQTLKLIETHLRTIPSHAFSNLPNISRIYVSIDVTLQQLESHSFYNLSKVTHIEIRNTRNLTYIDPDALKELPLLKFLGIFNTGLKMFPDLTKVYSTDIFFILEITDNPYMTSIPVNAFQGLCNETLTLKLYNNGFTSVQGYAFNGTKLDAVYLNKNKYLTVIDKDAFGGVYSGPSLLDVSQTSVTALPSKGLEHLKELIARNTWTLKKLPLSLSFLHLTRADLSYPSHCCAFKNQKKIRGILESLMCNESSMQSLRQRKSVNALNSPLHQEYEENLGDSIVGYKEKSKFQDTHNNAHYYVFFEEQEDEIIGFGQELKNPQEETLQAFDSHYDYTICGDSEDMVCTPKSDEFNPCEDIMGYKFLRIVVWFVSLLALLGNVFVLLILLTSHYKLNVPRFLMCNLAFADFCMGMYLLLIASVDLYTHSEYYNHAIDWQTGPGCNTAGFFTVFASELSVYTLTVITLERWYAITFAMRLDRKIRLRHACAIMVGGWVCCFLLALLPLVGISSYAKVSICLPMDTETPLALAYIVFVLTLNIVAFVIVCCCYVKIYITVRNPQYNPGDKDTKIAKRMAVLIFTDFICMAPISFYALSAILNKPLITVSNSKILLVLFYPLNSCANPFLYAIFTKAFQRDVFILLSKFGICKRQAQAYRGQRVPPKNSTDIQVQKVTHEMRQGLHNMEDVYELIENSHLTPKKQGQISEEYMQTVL

Assay [9] is described as follows: qHTS assay to identify small molecule agonists of the estrogen receptor alpha (ER-alpha) signaling pathway in the presence of an antagonist - cell viability counter screen (AID 1259386; active = well fitted curve in the direction sought with a large enough effect in the repeat runs; an effect the other way counts as inactive or inconclusive;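 also: cells exposed to compounds for 22 h at 37 °C before the viability read; nearly all actives have a fitted effect of over 30% in size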; also: potency is read from the fitted curve at half-maximal effect). In outline:
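Cell viability in VM7Luc4E2 cells (endogenous full-length ER-alpha) measured by CellTiter-Fluor fluorescence in the same wells as the luciferase screen. Cells pre-cultured 5 days in charcoal-stripped serum, then treated 22 h with compounds at 15 concentrations plus 10.0nM ICI-182,780.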

Assay [10] deals with Progesterone receptor (Homo sapiens) (UniProt P06401). Briefly: qHTS assay to identify small molecule agonists of the progesterone receptor (PR) signaling pathway (AID 1346784). Also: nearly all actives have a fitted effect of over 30% in size. In outline:
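Agonist mode, quantitative HTS format in a HEK 293T line expressing a UAS-controlled beta-lactamase reporter; 16 hr compound exposure at 37C in 2% charcoal-stripped FBS, then LiveBLAzer B/G FRET fluorescence.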

Assay [11] is described as follows: qHTS assay to identify small molecule antagonists of the TGF-beta/Smad signaling pathway - cell viability counter screen (AID 1346824; active = well fitted curve in the direction sought with a large enough effect in the repeat runs; an effect the other way counts as inactive or inconclusive; also: nearly all actives have a fitted effect of over 50% in size). In outline: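 Cytotoxicity counter-screen run in the same wells as the beta-lactamase Smad reporter read: CellTiter-Glo luminescence after 30 min at room temperature. HEK 293T SBE-bla cells had 5 hr compound exposure at 37 C with TGF-beta1 (0.25 ng/mL stock).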

Assay [12] is described as follows: qHTS assay to identify small molecule agonists of the TGF-beta/Smad signaling pathway - cell viability counter screen (AID 1346829; active = well fitted curve in the direction sought with a large enough effect in the repeat runs; an effect the other way counts as inactive or inconclusive; also: top concentration of the series differs between compounds; nearly all actives have a fitted effect of over 45% in size). In outline:
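Same-well cytotoxicity: CellTiter-Glo added after the 2 hr room-temperature beta-lactamase substrate step, luminescence measured 30 min later; cells had 5 hr of compound at 37 C.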

Assay [13] is described as follows: qHTS assay to identify small molecule agonists of the TGF-beta/Smad signaling pathway (AID 1346859; active = well fitted activation curve with a large enough effect in the signal ratio in the repeat runs, not every such curve was filed as active; the % refers to the signal ratio; also: series mostly up to about 77 µM). In outline:
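Smad-responsive beta-lactamase reporter cells (HEK 293T) received compounds from DMSO stocks after overnight attachment, were incubated 5 hr, then treated 2 hr with FRET substrate before dual-emission fluorescence measurement (405 nm excitation).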

Assay [14] addresses Thyrotropin-releasing hormone receptor (Homo sapiens) (UniProt P34981). Briefly: qHTS assay to identify small molecule agonists of the thyrotropin-releasing hormone receptor (TRHR) signaling pathway (AID 1346891). Also: series mostly up to about 58 µM. In outline: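 Agonist-mode calcium mobilisation screen: TRHR-transfected HEK293 cells cultured overnight (18 h), dye-loaded for 2 h at 37 °C, exposed to compounds, and monitored by fluorescence for 3 min.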

For assay [15], the target named is Progesterone receptor (Homo sapiens) (UniProt P06401). Briefly: qHTS assay to identify small molecule antagonists of the progesterone receptor (PR) signaling pathway (AID 1346795; active = well fitted inhibition curve with a large enough effect in the signal ratio in the repeat runs, not every such curve was filed as active; the % refers to the signal ratio; also: potency is read from the fitted curve at half-maximal effect). In outline: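 HEK293T PR-UAS-bla reporter cells in charcoal-stripped serum (2%) received compound after a 6 hr settling period, followed by R5020 agonist at 1 nM final; 16 hr incubation preceded the FRET substrate step and fluorescence measurement.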
Chain of Progesterone receptor (Homo sapiens) (P06401 whole entry, looked up): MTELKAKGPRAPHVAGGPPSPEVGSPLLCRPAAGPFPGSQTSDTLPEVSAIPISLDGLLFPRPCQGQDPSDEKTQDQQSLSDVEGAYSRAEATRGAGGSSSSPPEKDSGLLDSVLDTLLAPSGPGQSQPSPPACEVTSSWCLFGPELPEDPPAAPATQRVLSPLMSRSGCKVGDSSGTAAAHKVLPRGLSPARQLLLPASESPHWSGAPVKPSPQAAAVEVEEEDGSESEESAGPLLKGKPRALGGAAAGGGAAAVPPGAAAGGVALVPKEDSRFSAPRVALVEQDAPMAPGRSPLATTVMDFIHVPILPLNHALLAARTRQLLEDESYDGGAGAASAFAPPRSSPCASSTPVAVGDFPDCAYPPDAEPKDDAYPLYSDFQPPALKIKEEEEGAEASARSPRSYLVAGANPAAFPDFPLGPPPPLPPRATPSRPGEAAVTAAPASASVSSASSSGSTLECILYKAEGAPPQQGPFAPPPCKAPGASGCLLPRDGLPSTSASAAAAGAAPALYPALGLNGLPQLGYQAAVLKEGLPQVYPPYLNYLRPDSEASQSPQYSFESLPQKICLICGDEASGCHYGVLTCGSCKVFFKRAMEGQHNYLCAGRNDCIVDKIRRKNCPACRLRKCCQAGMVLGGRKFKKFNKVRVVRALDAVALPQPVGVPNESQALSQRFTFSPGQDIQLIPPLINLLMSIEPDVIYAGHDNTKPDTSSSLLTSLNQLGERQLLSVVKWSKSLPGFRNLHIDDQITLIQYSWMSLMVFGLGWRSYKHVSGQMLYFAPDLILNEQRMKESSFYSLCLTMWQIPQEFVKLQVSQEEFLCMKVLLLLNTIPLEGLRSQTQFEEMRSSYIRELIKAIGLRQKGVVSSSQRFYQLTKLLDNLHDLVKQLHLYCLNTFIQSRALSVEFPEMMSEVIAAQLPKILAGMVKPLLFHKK

Assay [16] addresses Thyrotropin-releasing hormone receptor (Homo sapiens) (UniProt P34981). Briefly: qHTS assay to identify small molecule antagonists of the thyrotropin-releasing hormone receptor (TRHR) signaling pathway (AID 1346877; active = well fitted inhibition curve with a large enough effect in the repeat runs, not every such curve was filed as active; also: series mostly up to about 51 µM). In outline:
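TRHR-expressing HEK293 cells loaded with calcium dye for 2 h at 37 C; compounds pre-incubated 5 min at room temperature before TRH challenge at 1 nM final. Intracellular calcium fluorescence read kinetically for 3 min; 15 concentrations in triplicate.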

The nature of assay [17]: qHTS assay to identify small molecule agonists of the estrogen receptor beta (ER-beta) signaling pathway - cell viability counter screen (AID 1259380; active = well fitted curve in the direction sought with a large enough effect in the repeat runs; an effect the other way counts as inactive or inconclusive; also: nearly all actives have a fitted effect of over 30% in size). In outline:
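ER-beta-UAS-bla HEK293T cells in medium with 2% charcoal-stripped FBS, pre-incubated 6 hr, then treated 16 hr at 37C. Cytotoxicity read in the same wells by CellTiter-Glo luminescence after 30 min at room temperature.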

The nature of assay [18]: qHTS assay to identify small molecule antagonists of the progesterone receptor (PR) signaling pathway - cell viability counter screen (AID 1346798; active = well fitted curve in the direction sought with a large enough effect in the repeat runs; an effect the other way counts as inactive or inconclusive; also: series mostly up to about 92 µM; nearly all actives have a fitted effect of over 50% in size). In outline:
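Same-well multiplex: after 16 hr at 37C with compound and R5020 stimulation, HEK293T cells carrying a UAS-bla reporter received LiveBLAzer substrate (2 hr RT), then CellTiter-Glo (30 min RT) for luminescent viability.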

Assay [19] in a line: qHTS assay to identify small molecule agonists of the progesterone receptor (PR) signaling pathway - cell viability counter screen (AID 1346799). Also: nearly all actives have a fitted effect of over 45% in size. In outline:
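Counter screen for cytotoxicity: compound-treated PR-UAS-bla HEK293T cells (16 hr, 37C, 5% CO2) were assayed with CellTiter-Glo, luminescence measured after 30 min at room temperature.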

Assay [20] addresses Estrogen receptor beta (Homo sapiens) (UniProt Q92731). Briefly: qHTS assay to identify small molecule antagonists of the estrogen receptor beta (ER-beta) signaling pathway (AID 1259378; active = well fitted inhibition curve with a large enough effect in the signal ratio in the repeat runs, not every such curve was filed as active; the % refers to the signal ratio). In outline: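 Antagonist mode: compounds added to beta-lactamase reporter HEK293T ER-beta-UAS cells stimulated with E2 (1nM final), 16 hr at 37C. LiveBLAzer B/G FRET substrate, 2 hours room temperature, fluorescence read-out.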

Chain of Thyrotropin-releasing hormone receptor (Homo sapiens) (P34981 whole entry, looked up): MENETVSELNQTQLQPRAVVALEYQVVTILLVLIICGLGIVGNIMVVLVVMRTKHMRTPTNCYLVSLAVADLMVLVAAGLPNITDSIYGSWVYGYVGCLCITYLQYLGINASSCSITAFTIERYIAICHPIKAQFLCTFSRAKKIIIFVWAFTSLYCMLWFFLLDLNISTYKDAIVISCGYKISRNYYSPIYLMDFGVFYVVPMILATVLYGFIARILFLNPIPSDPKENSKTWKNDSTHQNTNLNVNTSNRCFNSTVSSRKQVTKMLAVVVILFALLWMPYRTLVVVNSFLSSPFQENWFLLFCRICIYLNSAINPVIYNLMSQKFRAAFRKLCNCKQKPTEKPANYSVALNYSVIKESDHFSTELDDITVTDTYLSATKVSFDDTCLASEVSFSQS
Chain of Estrogen receptor beta (Homo sapiens) (Q92731 whole entry, looked up): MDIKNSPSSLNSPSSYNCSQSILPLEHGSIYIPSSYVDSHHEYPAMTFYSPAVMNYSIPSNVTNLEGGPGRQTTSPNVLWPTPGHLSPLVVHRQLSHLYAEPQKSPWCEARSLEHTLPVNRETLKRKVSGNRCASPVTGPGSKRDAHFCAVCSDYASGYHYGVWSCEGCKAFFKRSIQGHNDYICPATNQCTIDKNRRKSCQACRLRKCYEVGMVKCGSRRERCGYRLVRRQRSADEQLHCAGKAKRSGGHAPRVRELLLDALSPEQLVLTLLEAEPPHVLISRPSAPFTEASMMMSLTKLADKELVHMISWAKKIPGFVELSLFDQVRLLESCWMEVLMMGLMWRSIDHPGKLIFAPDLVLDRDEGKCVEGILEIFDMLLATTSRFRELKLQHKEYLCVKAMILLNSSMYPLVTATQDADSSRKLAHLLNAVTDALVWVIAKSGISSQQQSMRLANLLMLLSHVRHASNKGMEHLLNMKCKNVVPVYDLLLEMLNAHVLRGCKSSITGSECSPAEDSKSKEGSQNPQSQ
Chain of Estrogen receptor (Homo sapiens) (P03372 whole entry, looked up): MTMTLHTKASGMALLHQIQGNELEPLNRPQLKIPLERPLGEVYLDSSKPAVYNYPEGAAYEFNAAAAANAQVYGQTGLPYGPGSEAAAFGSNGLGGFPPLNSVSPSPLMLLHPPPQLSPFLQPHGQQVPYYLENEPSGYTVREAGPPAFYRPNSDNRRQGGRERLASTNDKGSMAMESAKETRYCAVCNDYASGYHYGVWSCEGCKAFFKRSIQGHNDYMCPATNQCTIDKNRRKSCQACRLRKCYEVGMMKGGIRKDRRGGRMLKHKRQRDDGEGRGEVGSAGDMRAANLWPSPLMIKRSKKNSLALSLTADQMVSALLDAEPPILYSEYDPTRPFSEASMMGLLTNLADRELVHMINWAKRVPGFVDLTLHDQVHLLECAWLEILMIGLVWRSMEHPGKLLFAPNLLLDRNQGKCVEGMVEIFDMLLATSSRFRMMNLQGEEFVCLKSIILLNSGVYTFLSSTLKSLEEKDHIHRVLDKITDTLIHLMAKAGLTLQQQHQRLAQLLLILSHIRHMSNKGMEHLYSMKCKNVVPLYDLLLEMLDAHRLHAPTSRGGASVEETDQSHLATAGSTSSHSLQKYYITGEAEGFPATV

Turning to `O=C1Nc2cc(Cl)ccc2Oc2ccccc21`, the Potency result in assay [1], in assay [2], in [3], in assay [4], in assay [5] and in assay [6] was “inactive” in each case. The Potency result in assay [7], in assay [8], in assay [9], in assay [11], in assay [12] and in assay [14] was “inactive” each time. The result in assay [10] and in assay [13] was inactive.

Regarding `COCCCCCCCCOCCC[Si](C)(O[Si](C)(C)C)O[Si](C)(C)C`, the Potency entry in assay [1], in [2], in [6], in assay [7], in assay [8] and in assay [15] was “inactive” throughout. For the same compound, the Potency result in assay [11], in assay [12] and in [14] was “inactive” throughout. Moreover, the Potency in assay [3] was 17.2 µM (active); in assay [9] it was 24.3 µM (active). Also, the call in assay [10], in assay [13] and in assay [16] was inactive.

As for `Nc1nc(CC(=O)O)cs1`, the Potency result in assay [1], in assay [2], in assay [7], in assay [8], in [9] and in assay [11] was “inactive” in each case. For the same compound, the Potency entry in [12] and in assay [14] was “inactive” in each case. Also, the call in assay [13] and in assay [16] was inactive.

With `O=C1[C@H](CC[C@H](O)c2ccc(F)cc2)[C@@H](c2ccc(O)cc2)N1c1ccc(F)cc1`, the Potency result in assay [1], in [2], in [3], in assay [17], in [6] and in assay [7] was “inactive” each time. Besides, the Potency entry in [8], in assay [9], in assay [11] and in [12] was “inactive” each time. The Potency in assay [15] was 23.7 µM (active). Further, the outcome in assay [13] was inactive.

Regarding `CCCCCCCCCC=O`, the Potency result in [1], in assay [2], in assay [3], in assay [17], in [5] and in assay [6] was “inactive” each time. Besides, the Potency entry in assay [7], in assay [8], in [9], in assay [15], in assay [18] and in assay [19] was “inactive” throughout. In addition, the Potency result in [11], in assay [12] and in assay [14] was “inactive” in each case. Moreover, the compound was called inactive in assay [10] and in [16].

Turning to `CC(C)CCCC(C)CCO` (stereo not given), the Potency in assay [1] is 61.1 µM (active). Moreover, the Potency entry in [20], in assay [3], in [17], in assay [4], in assay [5] and in assay [6] was “inactive” in each case. Besides, the Potency result in [7], in assay [8], in assay [9], in [15], in assay [18] and in assay [19] was “inactive” each time. Moreover, the Potency result in assay [11], in [12] and in [14] was “inactive” each time. Moreover, the compound was called inactive in [13] and in assay [16].

On to `CC(C)(C)C(=O)OCOP(=O)(COCCn1cnc2c(N)ncnc21)OCOC(=O)C(C)(C)C`, for which the Potency in assay [1] was 2.98 µM (active). In addition, the Potency result in assay [2], in assay [20], in [5], in assay [7], in assay [8] and in assay [9] was “inactive” in each case. In assay [11], the Potency entry was “inactive”. Moreover, the outcome in [10] and in [13] was inactive.
